PubChem BioAssay (NCATS)
Where “and” joins values, the source holds several entries; their conditions need not be identical. Equal entries are not always repeated. Records with an inconclusive call do not appear. Calls of active or inactive are those of the source. Unless noted, calls follow the shape of the dose curve; as a rule, active = well fitted curve in the direction sought with a large enough effect; inconclusive = small, poorly fitted or top-dose-only effect, or another doubt; inactive = no such curve, though single readings can be large; an effect the other way counts as inactive or inconclusive.

How the values were obtained:
[1] = Cellular Toxicity (caspase-3) Jurkat (AID 655);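 also: cells exposed to compound for 16 h at 37 °C before reading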
In short: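 Jurkat cells (5000/well) in complete medium were treated with compounds for 16 hr at 37 °C, then Caspase-Glo 3/7 luminescence was read after 20 min at room temperature. Data normalized to DMSO (basal) and 100 uM tamoxifen (100%); AC50 from Hill fit.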

[2] = Cellular Toxicity (caspase-3) SHSY5Y (AID 657);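 also: cells exposed to compound for 16 hours at 37 °C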
In short: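 SH-SY5Y human neuroblastoma cells (1500/well) were treated with compounds for 16 h at 37 °C, then Caspase-Glo 3/7 luminescence was read after 1 h at room temperature. Data normalized to DMSO and 10 uM staurosporine; AC50 from Hill fits.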

[3] = Cellular Toxicity (caspase-3) BJ (AID 658);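 also: cells exposed to compound for 16 hours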
In short: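 Caspase-Glo 3/7 luminescence, read 1 hr after reagent at room temperature, in normal BJ fibroblasts exposed 16 hours at 37 °C. AC50 values from Hill-equation concentration-response, scaled between DMSO basal and 10 uM staurosporine as 100%.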

[4] = Cellular Toxicity (caspase-3) MRC-5 (AID 659); conditions: Potency: caspase-3 activation; also: potency is read from the fitted curve at half-maximal effect
In short: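 Luminescent Caspase-Glo 3/7 read-out (1 h, room temperature) after a 16 h, 37 °C compound exposure of MRC-5 lung fibroblasts at 1500 cells/well. Concentration-response AC50 from Hill equation; 0% DMSO, 100% 10 uM staurosporine.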

[5] = Cellular Toxicity (caspase-3) Mesangial (AID 660);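 also: combined caspase 3 and 7 activity read by Caspase-Glo luminescence; cells exposed to compound for 16 h before the caspase read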
In short: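 Caspase 3/7 activation measured by Caspase-Glo 3/7 luminescence (20 min, room temperature) following 16 h exposure of mesangial cells (1000/well); AC50 from Hill-equation fit, normalized to DMSO and 100 uM tamoxifen.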

[6] = Cellular Toxicity (caspase-3) SK-N-SH (AID 661);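 also: cells exposed to compound for 16 hours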
In short: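 Caspase 3/7 activation was read by luminogenic substrate cleavage after 16 hour treatment of SK-N-SH cells. Signal was scaled between DMSO and 10 uM staurosporine, and concentration-response data were fitted with the Hill equation for AC50.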

[7] = Cellular Toxicity (caspase-3) H-4-II-E (AID 663); conditions: Potency: caspase-3 activation;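 also: cells exposed to compound for 16 hr before readout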
In short: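 Caspase 3/7 activation measured by luminescent aminoluciferin substrate cleavage after 16 hr compound treatment of H-4-II-E cells in complete medium. Increase normalized between DMSO (basal) and 100 uM tamoxifen (100%); Hill-equation AC50 from concentration-response.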

[8] = Cellular Toxicity (caspase-3) Hek293 (AID 664);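 also: cells exposed to compound for 16 h at 37 °C before readout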
In short: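 Concentration-response qHTS: caspase 3/7 activation measured by luminescent aminoluciferin substrate cleavage after 16 h compound exposure of Hek 293 cells. AC50 from Hill equation, with DMSO as basal and 100 uM tamoxifen as 100%.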

[9] = Cellular Toxicity (caspase-3) N2a (AID 665); conditions: Potency: caspase-3 activation;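 also: compound exposure lasted 16 h at 37 °C before readout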
In short: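 Caspase-3/7 activation measured as luminescence from Caspase-Glo reagent (1 h, room temperature) after 16 h compound exposure of mouse N2a cells. AC50 values from Hill-equation concentration-response, scaled between DMSO and 10 uM staurosporine.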

[10] = Cellular Toxicity (caspase-3) NIH 3T3 (AID 666); also: potency is read from the fitted curve at half-maximal effect
In short: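 Caspase-Glo 3/7 luminescence reported caspase activation in 1000 NIH 3T3 cells/well after 16 h compound exposure at 37 C. DMSO set basal and 100 uM tamoxifen set 100% stimulation; concentration-response modeled with the Hill equation for AC50.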

[11] = Cellular Toxicity (caspase-3) Renal Proximal Tubule (AID 667);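 also: cells exposed to compound for 16 hours at 37 °C before detection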
In short: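 Primary rat proximal tubule cells, 1000/well, 5 h plating at 37 °C, then compound 16 h at 37 °C. Caspase-Glo 3/7 reagent, 1 h RT, luminescence. Normalized to DMSO (basal) and 10 uM staurosporine (100%); Hill-fit AC50.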

[12] = Confirmation and Secondary Assay for Modulators of Hemoglobin Beta Chain Splicing at IVS2 654 locus (AID 910);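 also: HeLa cells stably carrying EGFP split by mutant beta-globin IVS2-654 intron; per-well total GFP intensity by laser scanning cytometry after 2-day treatment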
In short: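 Readout: per-well total peak green fluorescence (488 nm ex, 500–520 nm em) from objects 5–250 µm, reflecting correct splicing of an EGFP-654 reporter. Compounds were applied for 2 days at 37 °C to overnight-plated HeLa EGFP-654 cells; controls were DMSO and 500 nM IVS2-654 PNA.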

[13] = target: 3',5'-cyclic-AMP phosphodiesterase 4B (Homo sapiens) (UniProt Q07343); experiment: qHTS Assay for Inhibitors of PDE-IV (AID 607; active = well fitted activation curve with a large enough effect in the main read-out, with a control signal flat, not every such curve was filed as active)
In short: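 Live HEK293 cells with a modified cyclic nucleotide-gated (CNG) channel report intracellular cAMP via membrane-potential dye fluorescence (ex 535/em 590 nm). Endogenous PDE-IV was targeted. Compounds were tested at up to 22.9 uM final; RO 20-1724 100 uM served as control.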

[14] = target: Cytochrome P450 3A4 (Homo sapiens) (UniProt P08684); experiment: qHTS Assay for Activators of Cytochrome P450 3A4 (AID 885); also: nearly all actives have a fitted effect of over 65% in size
In short: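 Using 20nM recombinant human CYP3A4 in potassium phosphate (200mM), substrate Luciferin-PPXE at 25uM, luminescent luciferin detection followed a 60-min RT NADPH reaction; data scaled to 57 uM ketoconazole.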

[15] = target: Cytochrome P450 2D6 (Homo sapiens) (UniProt P10635); experiment: qHTS Assay for Inhibitors and Substrates of Cytochrome P450 2D6 (AID 891); also: nearly all actives have a fitted effect of over 60% in size; also: potency is read from the fitted curve at half-maximal effect
In short: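 Luminescent read-out of luciferin formed by 5 nM human CYP2D6 demethylating 30 uM Luciferin-ME EGE (Km level) over 60 min at room temperature after NADPH regeneration addition. Data normalized to full inhibition by 1.43 uM quinidine.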

[16] = target: Cytochrome P450 2C19 (Homo sapiens) (UniProt P33261); experiment: qHTS Assay for Inhibitors and Substrates of Cytochrome P450 2C19 (AID 899); also: nearly all actives have a fitted effect of over 60% in size; also: potency is read from the fitted curve at half-maximal effect
In short: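 Luminescence readout of luciferin formed from 10uM Luciferin-H EGE (KM level) by 5 nM CYP2C19 in 50mM KPO4. 60 min NADPH-driven reaction at 37C after 10 min compound preincubation; data scaled to 57uM ketoconazole inhibition.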

[17] = target: Guanine nucleotide-binding protein G(i) subunit alpha-1 (Homo sapiens) (UniProt P63096); experiment: qHTS Assay for Inhibitors of RGS12 GoLoco Motif Activity (Green Fluorophore) (AID 879);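 also: negative values mean loss of peptide binding seen as reduced polarization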
In short: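 A drop in FITC polarization marked displacement of the FITC-tagged RGS12 GoLoco peptide (10 nM) from Gαi1 (50 nM). Compounds were incubated 10 min at room temperature in Tris pH 7.5 buffer containing 150 mM NaCl, 0.1 mM GDP and 0.05% NP40; unlabeled peptide titration served as control.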

[18] = target: Cytochrome P450 3A4 (Homo sapiens) (UniProt P08684); experiment: qHTS Assay for Inhibitors and Substrates of Cytochrome P450 3A4 (AID 884); also: series mostly up to about 57 µM; nearly all actives have a fitted effect of over 50% in size
In short: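 Luminescent readout of luciferin produced by CYP3A4 (20 nM) dealkylation of Luciferin-PPXE, 25 uM (its KM). NADPH-driven reaction ran 60 min at RT after 10 min compound preincubation; data scaled to 57 uM ketoconazole as 100% inhibition.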

Measured: Potency

Sequence of Cytochrome P450 3A4 (Homo sapiens) (P08684 whole entry, looked up): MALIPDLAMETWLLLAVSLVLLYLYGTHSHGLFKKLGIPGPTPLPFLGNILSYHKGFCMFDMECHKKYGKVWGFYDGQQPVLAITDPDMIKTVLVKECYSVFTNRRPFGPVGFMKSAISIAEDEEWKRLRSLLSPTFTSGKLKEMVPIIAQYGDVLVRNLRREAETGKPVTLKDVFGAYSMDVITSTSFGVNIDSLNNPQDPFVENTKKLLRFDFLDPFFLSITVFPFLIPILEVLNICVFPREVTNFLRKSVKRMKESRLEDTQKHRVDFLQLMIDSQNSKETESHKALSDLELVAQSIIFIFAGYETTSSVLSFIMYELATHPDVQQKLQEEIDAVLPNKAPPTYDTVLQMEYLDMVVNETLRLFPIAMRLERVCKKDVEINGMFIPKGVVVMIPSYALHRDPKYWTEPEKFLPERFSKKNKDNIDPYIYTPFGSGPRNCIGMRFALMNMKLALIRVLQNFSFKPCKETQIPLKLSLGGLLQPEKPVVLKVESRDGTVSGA
Sequence of 3',5'-cyclic-AMP phosphodiesterase 4B (Homo sapiens) (Q07343 whole entry, looked up): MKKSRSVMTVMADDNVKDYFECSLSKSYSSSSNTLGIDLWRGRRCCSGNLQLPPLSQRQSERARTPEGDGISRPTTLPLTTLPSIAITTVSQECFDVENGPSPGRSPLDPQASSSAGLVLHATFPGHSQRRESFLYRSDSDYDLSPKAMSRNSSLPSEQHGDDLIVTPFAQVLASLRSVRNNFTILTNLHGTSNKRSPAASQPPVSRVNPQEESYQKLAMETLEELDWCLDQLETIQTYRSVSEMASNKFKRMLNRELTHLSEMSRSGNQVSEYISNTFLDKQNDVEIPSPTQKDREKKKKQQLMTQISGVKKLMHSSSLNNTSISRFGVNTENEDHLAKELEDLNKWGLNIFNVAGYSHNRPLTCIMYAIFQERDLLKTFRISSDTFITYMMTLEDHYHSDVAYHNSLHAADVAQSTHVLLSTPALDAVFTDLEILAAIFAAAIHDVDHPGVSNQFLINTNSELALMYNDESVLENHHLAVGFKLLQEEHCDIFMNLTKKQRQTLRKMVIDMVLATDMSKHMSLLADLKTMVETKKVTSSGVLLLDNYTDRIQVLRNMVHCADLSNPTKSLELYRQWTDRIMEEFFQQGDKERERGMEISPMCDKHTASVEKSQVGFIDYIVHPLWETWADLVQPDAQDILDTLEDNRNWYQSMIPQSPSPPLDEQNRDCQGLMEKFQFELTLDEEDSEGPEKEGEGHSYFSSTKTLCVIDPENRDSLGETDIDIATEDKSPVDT
Sequence of Cytochrome P450 2D6 (Homo sapiens) (P10635 whole entry, looked up): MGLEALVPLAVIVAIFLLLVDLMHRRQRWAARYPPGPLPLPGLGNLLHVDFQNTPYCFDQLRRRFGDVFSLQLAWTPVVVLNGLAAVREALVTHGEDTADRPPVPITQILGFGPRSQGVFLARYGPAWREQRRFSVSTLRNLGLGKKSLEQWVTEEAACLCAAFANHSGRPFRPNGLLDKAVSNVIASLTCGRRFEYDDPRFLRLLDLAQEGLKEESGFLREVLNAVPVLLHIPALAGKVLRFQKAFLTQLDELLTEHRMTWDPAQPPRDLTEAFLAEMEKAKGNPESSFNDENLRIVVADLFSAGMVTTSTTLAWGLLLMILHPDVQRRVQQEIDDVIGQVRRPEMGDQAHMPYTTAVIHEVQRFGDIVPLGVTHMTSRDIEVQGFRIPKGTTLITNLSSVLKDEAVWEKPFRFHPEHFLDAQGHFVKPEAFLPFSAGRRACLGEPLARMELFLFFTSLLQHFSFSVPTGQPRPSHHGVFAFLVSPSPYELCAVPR
Sequence of Cytochrome P450 2C19 (Homo sapiens) (P33261 whole entry, looked up): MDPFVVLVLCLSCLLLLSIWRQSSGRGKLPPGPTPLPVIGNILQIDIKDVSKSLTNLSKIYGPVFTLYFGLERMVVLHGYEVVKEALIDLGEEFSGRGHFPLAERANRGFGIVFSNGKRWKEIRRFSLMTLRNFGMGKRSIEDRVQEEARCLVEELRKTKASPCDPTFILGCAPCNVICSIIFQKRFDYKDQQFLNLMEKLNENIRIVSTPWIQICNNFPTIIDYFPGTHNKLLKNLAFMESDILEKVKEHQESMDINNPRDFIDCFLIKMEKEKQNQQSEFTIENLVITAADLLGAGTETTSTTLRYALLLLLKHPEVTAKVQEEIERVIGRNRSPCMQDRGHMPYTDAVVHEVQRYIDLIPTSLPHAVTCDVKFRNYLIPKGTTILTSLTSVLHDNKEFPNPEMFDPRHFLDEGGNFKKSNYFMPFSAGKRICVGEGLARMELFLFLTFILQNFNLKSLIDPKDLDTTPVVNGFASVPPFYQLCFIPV
Sequence of Guanine nucleotide-binding protein G(i) subunit alpha-1 (Homo sapiens) (P63096 whole entry, looked up): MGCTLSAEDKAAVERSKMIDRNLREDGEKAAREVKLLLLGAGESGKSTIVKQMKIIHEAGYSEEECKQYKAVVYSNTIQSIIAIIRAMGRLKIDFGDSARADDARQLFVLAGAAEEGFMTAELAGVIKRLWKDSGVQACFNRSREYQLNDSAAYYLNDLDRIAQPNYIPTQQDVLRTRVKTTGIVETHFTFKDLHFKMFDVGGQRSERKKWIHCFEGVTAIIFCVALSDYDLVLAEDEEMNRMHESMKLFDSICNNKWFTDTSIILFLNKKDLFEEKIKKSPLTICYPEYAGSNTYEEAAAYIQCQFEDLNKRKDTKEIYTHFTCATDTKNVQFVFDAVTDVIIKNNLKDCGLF

CC/C(=C(/CC)c1ccc(O)cc1)c1ccc(O)cc1
not listed: [13] | [14] | [15] | [16] | [17] | [18]
inactive: all other assays above

CC(C)(C)CC(C)(C)c1ccc(OCCOCC[N+](C)(C)Cc2ccccc2)cc1
active: [4] 31.6 µM
inactive: [2] | [12]

CCCCCCc1ccc(O)cc1O
not listed: [13] | [14] | [15] | [16] | [17] | [18]
inactive: all other assays above

O=C(COc1ccc(Cl)cc1)N1CCN(Cc2ccc3c(c2)OCO3)CC1
active: [15] 199 nM | [16] 5.01 µM
inactive: [13] | [14] | [12]

OC(CCN1CCCCC1)(c1ccccc1)c1ccccc1
active: [15] 5.01 µM and 1.26 µM
inactive: [13] | [12]

Oc1c(Cl)cc(Cl)cc1Sc1cc(Cl)cc(Cl)c1O
not listed: [1] | [8] | [13] | [15] | [16] | [17] | [18]
inactive: all other assays above

C=CCc1ccc(O)c(OC)c1
not listed: [13] | [14] | [15] | [16] | [17] | [18]
inactive: all other assays above

CN(C)CC/C=C1\c2ccccc2Sc2ccc(Cl)cc21
active: [15] 2510 nM
inactive: [13] | [14] | [12]

COC1=CC(=O)C[C@@H](C)[C@]12Oc1c(Cl)c(OC)cc(OC)c1C2=O
not listed: [13] | [14] | [15] | [16] | [17] | [18]
inactive: all other assays above

COc1cc(-c2ccc(=O)[nH]n2)ccc1OC(F)F
inactive: [17] | [18] | [15] | [16]

Oc1c(I)cc(Cl)c2cccnc12
active: [10] 12.6 µM
not listed: [1] | [13] | [14] | [15] | [16] | [17] | [18]
inactive: all other assays above

Nc1ccc(C(=O)O)cc1
not listed: [13] | [14] | [15] | [16] | [17]
inactive: all other assays above
